PubChem BioAssay AID1851 (National Center for Advancing Translational Sciences (NCATS), 2009)
“And” between values parts separate entries of the source, which are not always exact repeats. Equal entries are not always repeated. Hit rate of the full screen: of about 16,000 compounds, about 5,800 (36%) were called active. Not shown: some 23% with an inconclusive outcome. The call rests on the fitted dose curve; in most records, active means well fitted curve in the direction sought with a large enough effect; inconclusive means small, poorly fitted or top-dose-only effect, or effect the other way; inactive means no such curve, though single readings can be large or run the other way. This is one part of the list. Some compounds were tested as several samples or in several runs, with calls that do not always agree. Square brackets hold non-standard residues; d marks the D form. Peptide text beside a SMILES is read from it.

biological target: Cytochrome P450 2C19 (Homo sapiens) (UniProt P33261); assay: Cytochrome panel assay with activity outcomes; details: recombinant CYP, pro-luciferin dealkylation, luminescence, p450-cyp2c19; series mostly up to 57.1 µM; activity, negative = inhibition: at the top concentration
Sequence (P33261 whole entry, looked up): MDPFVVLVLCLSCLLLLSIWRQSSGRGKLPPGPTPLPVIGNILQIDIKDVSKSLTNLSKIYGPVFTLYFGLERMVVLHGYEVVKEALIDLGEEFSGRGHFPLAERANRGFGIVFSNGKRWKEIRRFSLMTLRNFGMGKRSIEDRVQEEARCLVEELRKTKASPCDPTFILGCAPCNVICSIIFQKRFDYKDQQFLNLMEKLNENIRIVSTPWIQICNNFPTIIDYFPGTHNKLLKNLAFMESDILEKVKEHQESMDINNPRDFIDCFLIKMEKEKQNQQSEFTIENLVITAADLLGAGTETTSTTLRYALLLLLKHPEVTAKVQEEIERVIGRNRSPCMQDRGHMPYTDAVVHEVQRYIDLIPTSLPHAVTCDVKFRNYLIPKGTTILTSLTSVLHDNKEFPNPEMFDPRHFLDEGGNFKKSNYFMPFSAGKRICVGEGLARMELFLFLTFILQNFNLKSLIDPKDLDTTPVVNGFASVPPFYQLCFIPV
On the % scale 0 is the no-effect control and ±100 the full control effect.

activity, negative = inhibition, inactive:
O=C(c1cccc(F)c1)N1CCC2(CC1)CCN(c1ccccc1)CC2 -28.2%, Cc1noc(C)c1-c1nc(N2CCOCC2)c2ccccc2n1 -15.4%, O=C(O)c1ccc(NCc2nc3cc4ccccc4cc3[nH]2)cc1 60.6% [at 11.4 µM], CCOC(=O)c1cnc2c(cnn2CC)c1NN=C(C)C -4.89%, CC1(C)OCC([C@H](O)C2=CCCCC2=O)CO1 2.21% [at 11.4 µM], COc1ccc(C(=O)N2CCC3(CCN(C)CC3)CC2)cc1 -7.06%, Cc1ncn(-c2ccccc2O)c1C -11% [at 11.4 µM], COCC(=O)N1CCC2(CCCN(C(=O)Nc3cccc(C#N)c3)C2)CC1 16.8%, COc1cc(NC(=O)c2cc3ccccc3o2)c(OC)cc1Br 39.4%, Nc1ncnc2c1nc(Br)n2[C@@H]1O[C@H]2COP(=O)(O)O[C@@H]2[C@H]1O 10.5%, O=C(O)[C@@H]1CCCN1 19.4% [at 11.4 µM], CC(C)(CO)N1CCN(C(=S)Nc2ccccc2)CC1 4.38% [at 11.4 µM], COc1ccc(NC(=O)N2CC3(CCN(C(=O)c4csnn4)CC3)C2)cc1 18%, COc1ccccc1CN1CC[C@@]2(CCCN(C(C)=O)C2)C1 0.515%, O=C(O)[C@@H]1[C@@H]2C[C@H]([C@@H](Br)[C@H]2N2C(=O)CCC2=O)[C@@H]1C(=O)O 39.9% [at 11.4 µM], CC(=O)O[C@H]1C2=CO[C@H](C)[C@H]3[C@H]4C5=C([C@H](O)[C@H]6O[C@@H]6C5=O)[C@H](O[C@H]4C)[C@@]23C(=O)[C@H]2O[C@@H]21 11.4% [at 11.4 µM], CS(=O)(=O)N1CCC[C@@]2(CCN(C(=O)Nc3cccc(F)c3)C2)C1 -16.4%, Cc1ccc(SCc2nnc(NC(=O)c3ccccc3)s2)cc1 -23.4%, FC(F)(F)c1cccc(-c2nc3nc(Cl)c(Cl)nc3[nH]2)c1 -19.6% [at 11.4 µM], CC[C@@H]1OC(=O)[C@H](C)[C@H](O[C@@H]2C[C@](C)(OC)[C@H](O)[C@H](C)O2)[C@H](C)[C@H](O[C@@H]2O[C@@H](C)C[C@@H](N(C)C)[C@@H]2O)[C@](C)(O)C[C@H](C)[C@@H]2N[C@H](COCCOC)O[C@H]([C@@H]2C)[C@]1(C)O 17.8% [at 25.6 µM], O=C(c1ccncc1)N1CCC2(CC1)CN(c1ncccn1)C2 -28.5%, CC(C)CO/N=C1/C[C@@H](O)[C@@H](O)[C@@H]2[C@@H]3C(=O)N(C[C@@H]4CCCO4)C(=O)[C@H]3CC[C@H]12 24.8% [at 11.4 µM], CC(=O)OC[C@@H]1O[C@@H](O/N=C2/C[C@@H](O)[C@@H](O)[C@@H]3[C@@H]4C(=O)N(c5cccc(Oc6ccccc6)c5)C(=O)[C@H]4CC[C@@H]23)[C@H](OC(C)=O)[C@H](OC(C)=O)[C@@H]1OC(C)=O -22% [at 11.4 µM], N#Cc1cccc(-c2nc(Nc3ccncc3)c3ccccc3n2)c1 -18.2%, COCCn1c(=O)c(-c2ccccc2)nc2cnc(Oc3ccccc3)nc21 -68.1%, CCc1nc(SCC(=O)NNC(=O)C2CCCCC2)c2ccccc2n1 4.97%, CS(=O)(=O)N1CCC[C@@]2(CCN(c3ncccn3)C2)C1 0.968%, O=C(c1cccc(F)c1)N1CCC2(CC1)CCN(c1cccc(-c3ccccc3)c1)CC2 -26.8%, CN1CCN(NC(=O)c2ccccc2F)CC1 2.59%, O=C(O)COC(=O)Cc1ccccc1Nc1c(Cl)cccc1Cl 22.1% [at 25.6 µM], CCOc1cc(CN2CCN(c3ccc(C(C)=O)cc3)CC2)ccc1OC -19.8%, COC(=O)C/C=C\[C@@H](C)[C@@H]1C=C[C@H](OC(C)=O)[C@H](COC(C)=O)O1 16.3% [at 11.4 µM], CC(=O)NNC(=O)CCC(=O)Nc1ccccc1 11.8%, O=C1C2C3C=CC(C2C(=O)N1CN1CCOCC1)C1C2C(=O)N(CN4CCOCC4)C(=O)C2C31 (stereo unspecified) 22.1% [at 11.4 µM], COCCn1c(C)cc2c(c1=O)C(c1ccccc1F)C(C#N)=C(N)O2 (stereo unspecified) 17.4%, COC(=O)CCCC(=O)O 37.5% [at 11.4 µM], O=C(c1ccncc1)N1CCC[C@@]2(CCN(c3ccccc3)C2)C1 3.46%, COc1ccccc1-c1nnc(NC(C)=O)s1 -11%, O=C1COC(c2ccccc2O)=NN1CCCN1CCCC1 43.2% [at 11.4 µM], COc1ccc(NC(=O)N2CCC3(CC2)CCN(C(=O)c2cccn2C)CC3)cc1 9.41%, C=CC[C@@H]1C=C[C@H](O/N=C(\C)CCN2CCc3nc(CC)c(CC)cc3C2)[C@H](CO)O1 -14% [at 11.4 µM], O=c1c(-c2ccccc2)nc2cnc(N3CCNCC3)nc2n1-c1ccccc1 -29.6%, NCC(=O)N[C@H](CO)C(=O)O (H-Gly-[dS]-OH) -0.959% [at 11.4 µM], CCS(=O)(=O)N(C)[C@@H]1c2cc(C#N)ccc2OC(C)(C)[C@H]1O -11.7%, O=C(NCCCN1CCOCC1)c1cc2c(s1)CSC2 -22.2%, CN(C)c1ncc2nc(-c3cccs3)c(=O)n(CCc3ccccc3)c2n1 -44.5%, CC(C)(C)Cn1nc(-c2ccc(Cl)cc2)c2c(N)ncnc21 -23%, CCCC(O)(CCC)C(=O)NN1CCCCC1 -29.5%, c1ccc(CSc2nnc3c4ccccc4c4ccccc4c3n2)cc1 -34.7% [at 11.4 µM]

AC50, inactive:
Cc1noc(C)c1C(=O)N1CCC2(CCCN(C(=O)Nc3cccc(F)c3)C2)CC1, CC(=O)C1C(c2ccccc2OC(F)F)NC(=O)NC1(O)C(F)(F)F (stereo unspecified)

AC50, active:
Cc1cccc(CNc2cc(-c3ccccc3Cl)ncn2)c1 10 µM, Cc1ccc(NC2c3ncccc3C(=O)N2Cc2ccc(F)cc2)cc1 (stereo unspecified) 5.01 µM, O=C(c1cc(-c2cccs2)on1)N1CCN(c2ccc(F)cc2)CC1 1.41 µM, S=C(NCCSCc1c(Cl)cccc1Cl)Nc1ccccc1 1.41 µM, O=C(N/N=C/c1c[nH]c2ccc(Br)cc12)c1ccn(Cc2ccc(Cl)cc2)n1 3.55 µM, CN(C(=O)c1cnc(N2CCN(c3ncccn3)CC2)c2ccccc12)c1ccc(Cl)cc1 1.58 µM, COc1ccc(NS(=O)(=O)c2cc(-c3nnnn3C)ccc2OC)cc1 14.1 µM, COc1ccc(-c2cc([C@H](O)[C@@H]3CCCCN3)c3ccccc3n2)cc1 3.98 µM, COc1ccc(C(=O)NC(=S)NC(C)C)cc1Br 2.24 µM, O=C1c2ccccc2N[C@H](c2cc(Cl)cc(Cl)c2O)N1CCc1ccccn1 3.98 µM, CCNc1ccc(Br)cc(C(=O)/C=C/c2ccc3c(c2)OCO3)c1=O 3.98 µM, Cc1cc(C)cc(NC(=O)N2CCCC2C(=O)Nc2ccc(-n3cnnn3)c(C)c2)c1 (stereo unspecified) 0.282 µM, CN(C)c1ccc(-c2ccc3ncnc(-n4ccnc4)c3c2)cc1 10 µM, COc1ccc(CCCC(=O)NC2CCCCC2)cc1 3.16 µM, O=S(=O)(NCc1cc(-c2ccccc2Cl)no1)c1ccc(Cl)cc1 0.0562 µM, Cc1ccc(C(=O)N2CCN(c3ccc(C(F)(F)F)cn3)CC2)cc1 25.1 µM, COC(=O)c1ccccc1NS(=O)(=O)c1ccc2c3c(cccc13)C(=O)N2 0.794 µM, O=C(CSc1nnnn1C1CCCC1)Nc1ccc(F)cc1 2 µM, C(=N\N1CCN(C2c3ccccc3-c3ccccc32)CC1)/c1cccnc1 0.251 µM, CCOC(=O)/C(C#N)=C\c1ccc(OCC(=O)Nc2ccc(C)cc2C)c(OC)c1 2.82 µM, Cc1[nH]n(C(C)(C)C)c(=O)c1Sc1ccc(Cl)cc1 3.98 µM, CCC(C)NC(=O)CCS(=O)(=O)c1ccc(Br)s1 (stereo unspecified) 5.01 µM, COc1cccc(OC)c1/C(O)=C(\C#N)c1nc2ccccc2[nH]1 7.08 µM, Cn1c(CNC(=O)Nc2ccccc2)nnc1SCc1ccccc1 7.08 µM, CN(C/C=C\c1ccccc1)Cc1cccc2ccccc12 0.501 µM, O=C(/C=C/c1cccc(Cl)c1)Nc1ccncc1 0.0708 µM, CO/N=C(/CNC(=O)c1ccc(Cl)cc1Cl)c1ccc(Cl)cc1 0.398 µM, Oc1ccc(/C=N/NC(=S)NCc2ccco2)cc1 10 µM, CCOC(=O)N1CCN(C(=O)CSCc2nc(-c3ccccc3F)oc2C)CC1 31.6 µM, CCCOc1ccc(/C=C/C(=O)Nc2ccc([N+](=O)[O-])cc2C)cc1OC 3.98 µM, Cc1cc(C)n(CC(O)COc2ccccc2)n1 (stereo unspecified) 8.91 µM, CC1(C)NC(=O)N(c2ccc([N+](=O)[O-])c(C(F)(F)F)c2)C1=O 126 nM and 251 nM, Cc1ccc(OC(=O)c2ccc(N3CCOCC3)c([N+](=O)[O-])c2)cc1 20 µM, CCOC(=O)C(C)CC(C)C(=O)N1CCOCCN(C(=O)C(C)CC(C)C(=O)OCC)CCOCC1 (stereo unspecified) 10 µM, CCOC(=O)C1CCN(Cc2cnc(Oc3ccc(OC)cc3)s2)CC1 7.94 µM, Cc1cc(C)cc(C(=N)c2ccccc2Cc2cccc3ccccc23)c1 1.58 µM, CN1CCN(/C=N/C2=C(C#N)C(c3ccccc3)C3=C(CC(C)(C)CC3=O)O2)CC1 (stereo unspecified) 20 µM, CN1CCN(c2ncncc2-c2ccccc2C(F)(F)F)CC1 15.8 µM, O=C(COc1ccc(Cl)cc1)N1CCN(Cc2ccc3c(c2)OCO3)CC1 5.01 µM

AC50, inactive and 7.94 µM (active):
NC1(C(=O)O)C[C@@H](C(=O)O)[C@H](C(=O)O)C1
